Several values for one entry are separate records, joined by “and”; a condition that tells them apart may be missing. Equal values may be shown once. Records with an inconclusive call do not appear. A call without a number means that no potency is given here. A structure can be active in one record and inactive in another. Activity calls are given as the source filed them. Unless noted, calls come from the whole dose curve; as a rule, active = well fitted curve in the direction sought with a large enough effect in the repeat runs; inconclusive = weak or mixed curves; inactive = no such curve, though single readings can be large; an effect the other way counts as inactive or inconclusive.
Experiments:
[1] = qHTS assay to identify small molecule antagonists of the thyroid receptor (TR) signaling pathway - cell viability counter screen (AID 743064); conditions: GH3.TRE-Luc viability, CellTiter-Fluor, 24 h; series mostly up to 70.3 µM; note: nearly all actives have a fitted effect of over 50% in size; note: potency is the fitted concentration of half-maximal effect
Method in brief: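 GH3.TRE-Luc rat pituitary cells carrying a TRE-luciferase reporter were treated with compound plus 1 nM T3 (final) for 23.5 h at 37 °C. Viability was then read in the same wells by CellTiter-Fluor fluorescence after a further 30 min.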

[2] = qHTS assay to identify small molecule antagonists of the thyroid receptor (TR) signaling pathway (AID 743065); conditions: GH3.TRE-Luc, T3-stimulated luciferase inhibition, 23.5 h; series mostly up to 70.3 µM; note: nearly all actives have a fitted effect of over 55% in size; note: potency is the fitted concentration of half-maximal effect
Method in brief: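 GH3.TRE-Luc rat pituitary cells (two TREs driving luciferase) were dosed with compound, then stimulated with 1 nM T3 (final) for 23.5 h at 37 C. ONE-Glo luminescence was the read-out, with CellTiter-Fluor fluorescence as the cytotoxicity counter-screen.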

[3] = test system: thyroid hormone receptor (rat, GH3 cells); assay: qHTS assay to identify small molecule agonists of the thyroid receptor (TR) signaling pathway (AID 743066; calls by dose curve); conditions: GH3.TRE-Luc cells, TR agonist luciferase, 24 h; series mostly up to 83.9 µM
[4] = qHTS assay to identify small molecule antagonists of the estrogen receptor alpha (ER-alpha) signaling pathway - cell viability counter screen (AID 743074; calls by dose curve;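 note: HEK293 cells carrying ER-alpha-UAS-bla reporter stimulated with 17beta-estradiol; nearly all actives have a fitted effect of over 45% in size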); conditions: ERalpha-bla HEK293 viability, CellTiter-Glo luminescence, 18 h; series mostly up to 69.4 µM
[5] = molecular target: Estrogen receptor (Homo sapiens) (UniProt P03372); assay: qHTS assay to identify small molecule agonists of the estrogen receptor alpha (ER-alpha) signaling pathway (AID 743075; calls by dose curve;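 note: HEK293 GripTite cells with ER-alpha and UAS-driven beta-lactamase reporter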); conditions: HEK293 ER-alpha-UAS-bla, beta-lactamase FRET ratio, 18 h; series mostly up to 70.1 µM
[6] = molecular target: Estrogen receptor (Homo sapiens) (UniProt P03372); assay: qHTS assay to identify small molecule agonists of the estrogen receptor alpha (ER-alpha) signaling pathway using the BG1 cell line (AID 743079); conditions: BG1Luc4E2 cells, ERE-luciferase agonist, 22 h; series mostly up to 70.3 µM; note: nearly all actives have a fitted effect of over 20% in size; note: potency is the fitted concentration of half-maximal effect
[7] = qHTS assay to identify small molecule antagonists of the estrogen receptor alpha (ER-alpha) signaling pathway using the BG1 cell line (AID 743080; calls by dose curve;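 note: BG1 cells stimulated with 17beta-estradiol alongside compound; nearly all actives have a fitted effect of over 25% in size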; note: potency is the fitted concentration of half-maximal effect); conditions: BG1Luc4E2 ERE-luciferase antagonist mode, luminescence; series mostly up to 70.3 µM
Method in brief: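 BG1-Luc-4E2 cells (endogenous full-length ER-alpha, stable 4×ERE-luciferase) were starved 5 days in phenol-red-free medium with 10% charcoal-stripped FBS, plated 24 h, then given compound plus 17beta-estradiol for 21.5 h at 37 C; ONE-Glo luminescence read after 30 min.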

[8] = qHTS assay to identify small molecule antagonists of the estrogen receptor alpha (ER-alpha) signaling pathway using the BG1 cell line - cell viability counter screen (AID 743081); conditions: BG1Luc4E2 viability, CellTiter-Fluor, 22 h; series mostly up to 70.3 µM;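 note: compound given together with 17beta-estradiol as the ER stimulus; nearly all actives have a fitted effect of over 45% in size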
Aromatase (Homo sapiens) = Aromatase (Homo sapiens) (UniProt P11511); assay: qHTS assay to identify aromatase inhibitors (AID 743083); conditions: MCF-7 aro ERE, testosterone-driven ERE luciferase, 24 h; series mostly up to 70.3 µM; note: nearly all actives have a fitted effect of over 55% in size; note: potency is the fitted concentration of half-maximal effect
[9] = qHTS assay to identify aromatase inhibitors - cell viability counter screen (AID 743084); conditions: MCF-7 aro ERE viability, CellTiter-Fluor, 24 h; series mostly up to 70.3 µM;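 note: cells stimulated with testosterone during compound exposure; nearly all actives have a fitted effect of over 55% in size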; note: potency is the fitted concentration of half-maximal effect
[10] = qHTS assay to identify small molecule antagonists of the peroxisome proliferator-activated receptor gamma (PPARg) signaling pathway - cell viability counter screen (AID 743194); conditions: PPARg-bla HEK293H viability, CellTiter-Glo luminescence, 17 h, co-treated with 50 nM rosiglitazone; series mostly up to 62.6 µM; note: nearly all actives have a fitted effect of over 55% in size
Method in brief: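 Cytotoxicity counter screen in PPARg-bla HEK293H cells, same wells as reporter assay. Compounds plus 50 nM rosiglitazone (final) for 17 h at 37 C, then viability read by CellTiter-Glo luminescence.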

[11] = qHTS assay for small molecule agonists of the antioxidant response element (ARE) signaling pathway - cell viability counter screen (AID 743203; calls by dose curve; note: nearly all actives have a fitted effect of over 55% in size); conditions: ARE-bla HepG2 viability, CellTiter-Glo luminescence, 16 h; series mostly up to 73.3 µM
Method in brief: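 Following 16 hrs of compound treatment at 37C, HepG2 cells with an ARE-controlled beta-lactamase gene were lysed with CellTiter-Glo. Luminescence was read after 30 min at room temperature.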

[12] = qHTS assay for small molecule activators of the heat shock response signaling pathway - cell viability counter screen (AID 743209); conditions: HSE-bla HeLa viability, CellTiter-Glo luminescence, 5 h; series mostly up to 62.6 µM; note: nearly all actives have a fitted effect of over 50% in size
Method in brief: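 Readout: CellTiter-Glo luminescence, 30 min at room temperature. System: HSE-bla HeLa cells, 1500/well, plated overnight. Treatment: compounds in DMSO, 5 h at 37 C.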

[13] = qHTS assay for small molecule activators of the heat shock response signaling pathway (AID 743210; active = well fitted activation curve with a large enough effect in the signal ratio in the repeat runs, with a control signal flat, not every such curve was filed as active; the % refers to the signal ratio;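 note: HeLa cells with beta-lactamase reporter driven by heat shock elements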); conditions: HeLa HSE-bla reporter, beta-lactamase ratio, 5 h; series mostly up to 62.6 µM
Method in brief: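 Quantitative high-throughput format using an engineered HeLa line in which heat shock response elements drive beta-lactamase; after 5 h with compound, cells received a B/G FRET substrate and fluorescence was read.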

[14] = molecular target: Estrogen receptor (Homo sapiens) (UniProt P03372); assay: qHTS assay to identify small molecule antagonists of the estrogen receptor alpha (ER-alpha) signaling pathway (AID 743069; active = well fitted curve in the direction sought with a large enough effect in the signal ratio in the repeat runs, not every such curve was filed as active; the % refers to the signal ratio); conditions: HEK293 ER-alpha-UAS-bla, beta-lactamase ratio, antagonist mode; series mostly up to 69.4 µM
Method in brief: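 Reporter cells (ER-alpha-bla, HEK293 background) are conditioned overnight in stripped-serum medium (2% charcoal-stripped FBS). Compound and 17beta-estradiol exposure runs 18 hr at 37C, 5% CO2.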

[15] = molecular target: Aryl hydrocarbon receptor (Homo sapiens) (UniProt P35869); assay: qHTS assay to identify small molecule that activate the aryl hydrocarbon receptor (AhR) signaling pathway (AID 743085); conditions: HepG2 AhR-luc (HG2L7.5c1), luciferase, 24 h; series mostly up to 70.3 µM; note: nearly all actives have a fitted effect of over 15% in size; note: potency is the fitted concentration of half-maximal effect;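 for activation: HG2L7.5c1 human HepG2 liver cells with stably integrated DRE-driven firefly reporter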
Method in brief: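 HepG2 cells (HG2L7.5c1) stably carrying a firefly luciferase reporter driven by 20 dioxin responsive elements were exposed to compound for 24 h at 37C after a 5 h settling period; luminescence rise (ONE-Glo) indicated activation.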

[16] = qHTS assay to identify small molecule that activate the aryl hydrocarbon receptor (AhR) signaling pathway - cell viability counter screen (AID 743086); conditions: HepG2-AhR-luc viability, CellTiter-Fluor, 24 h; series mostly up to 70.3 µM;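 note: HepG2 liver cells carrying the AhR DRE luciferase reporter; nearly all actives have a fitted effect of over 45% in size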
Method in brief: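 HepG2-AhR-luc (HG2L7.5c1) cells, 4000/well, treated 24 h at 37 C with compound; viability measured as CellTiter-Fluor fluorescence after 30 min in the same wells as the luciferase read.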

[17] = molecular target: Peroxisome proliferator-activated receptor gamma (Homo sapiens) (UniProt P37231); assay: qHTS assay to identify small molecule agonists of the peroxisome proliferator-activated receptor gamma (PPARg) signaling pathway (AID 743094; active = well fitted activation curve with a large enough effect in the signal ratio in the repeat runs, not every such curve was filed as active; the % refers to the signal ratio); conditions: HEK293H PPARg-UAS-bla, beta-lactamase FRET ratio, 17 h; series mostly up to 57 µM
Method in brief: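 Compounds dissolved in DMSO were added to PPARg UAS-bla HEK293H cells for 17 h at 37C, and reporter expression was quantified by fluorescence intensity after 1 h with LiveBLAzer B/G FRET substrate.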

[18] = molecular target: Peroxisome proliferator-activated receptor gamma (Homo sapiens) (UniProt P37231); assay: qHTS assay to identify small molecule antagonists of the peroxisome proliferator-activated receptor gamma (PPARg) signaling pathway (AID 743191; calls by dose curve; note: nearly all actives have a fitted effect of over 30% in size); conditions: HEK293H PPARg-UAS-bla, beta-lactamase ratio, antagonist, 17 h; series mostly up to 62.6 µM
Method in brief: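 GeneBLAzer PPARg UAS-bla HEK293H cells, 5 h post-plating, exposed to compounds 17 h at 37C. LiveBLAzer B/G FRET substrate added for 1 h at room temperature; beta-lactamase reporter read by fluorescence intensity.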

[19] = qHTS assay for small molecule agonists of the antioxidant response element (ARE) signaling pathway (AID 743202; active = well fitted activation curve with a large enough effect in the signal ratio in the repeat runs, not every such curve was filed as active; the % refers to the signal ratio); conditions: HepG2 ARE-bla reporter, beta-lactamase FRET, 16 h; series mostly up to 73.3 µM
Method in brief: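 Agonist mode reporter screen: HepG2 cells with ARE-controlled beta-lactamase are incubated with test compounds for 16 h at 37 C, and beta-lactamase activity is measured as fluorescence of cleaved B/G FRET substrate.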

Sequence of Aromatase (Homo sapiens) (P11511 whole entry, looked up): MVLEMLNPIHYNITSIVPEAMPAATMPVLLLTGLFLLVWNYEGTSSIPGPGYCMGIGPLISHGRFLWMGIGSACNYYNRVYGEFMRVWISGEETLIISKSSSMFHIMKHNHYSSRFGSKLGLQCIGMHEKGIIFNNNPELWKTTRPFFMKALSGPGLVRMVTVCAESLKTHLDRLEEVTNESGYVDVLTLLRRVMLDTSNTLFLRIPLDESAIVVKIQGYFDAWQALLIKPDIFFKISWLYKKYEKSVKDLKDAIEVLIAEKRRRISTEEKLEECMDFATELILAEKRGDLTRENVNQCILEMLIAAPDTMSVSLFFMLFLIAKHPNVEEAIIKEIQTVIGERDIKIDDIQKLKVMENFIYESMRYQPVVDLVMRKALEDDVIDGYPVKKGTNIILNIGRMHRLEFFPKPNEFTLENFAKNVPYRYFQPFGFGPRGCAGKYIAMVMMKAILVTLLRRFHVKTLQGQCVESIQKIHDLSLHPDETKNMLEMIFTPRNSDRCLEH
Sequence of Estrogen receptor (Homo sapiens) (P03372 whole entry, looked up): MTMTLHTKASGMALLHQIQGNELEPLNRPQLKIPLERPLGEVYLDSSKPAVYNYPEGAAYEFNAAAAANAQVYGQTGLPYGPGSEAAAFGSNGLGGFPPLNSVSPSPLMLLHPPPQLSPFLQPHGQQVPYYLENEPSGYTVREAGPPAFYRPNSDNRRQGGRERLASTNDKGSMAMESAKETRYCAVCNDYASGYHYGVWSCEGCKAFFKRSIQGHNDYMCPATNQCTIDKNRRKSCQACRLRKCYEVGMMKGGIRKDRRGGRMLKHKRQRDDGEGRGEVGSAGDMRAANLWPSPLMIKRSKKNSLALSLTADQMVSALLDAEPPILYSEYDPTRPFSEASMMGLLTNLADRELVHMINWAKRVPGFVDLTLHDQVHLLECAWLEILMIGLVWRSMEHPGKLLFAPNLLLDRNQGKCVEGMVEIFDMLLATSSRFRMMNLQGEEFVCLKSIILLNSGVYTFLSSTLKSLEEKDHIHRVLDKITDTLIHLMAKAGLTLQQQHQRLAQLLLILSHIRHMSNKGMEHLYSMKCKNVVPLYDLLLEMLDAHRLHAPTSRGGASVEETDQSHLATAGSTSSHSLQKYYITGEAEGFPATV
Sequence of Aryl hydrocarbon receptor (Homo sapiens) (P35869 whole entry, looked up): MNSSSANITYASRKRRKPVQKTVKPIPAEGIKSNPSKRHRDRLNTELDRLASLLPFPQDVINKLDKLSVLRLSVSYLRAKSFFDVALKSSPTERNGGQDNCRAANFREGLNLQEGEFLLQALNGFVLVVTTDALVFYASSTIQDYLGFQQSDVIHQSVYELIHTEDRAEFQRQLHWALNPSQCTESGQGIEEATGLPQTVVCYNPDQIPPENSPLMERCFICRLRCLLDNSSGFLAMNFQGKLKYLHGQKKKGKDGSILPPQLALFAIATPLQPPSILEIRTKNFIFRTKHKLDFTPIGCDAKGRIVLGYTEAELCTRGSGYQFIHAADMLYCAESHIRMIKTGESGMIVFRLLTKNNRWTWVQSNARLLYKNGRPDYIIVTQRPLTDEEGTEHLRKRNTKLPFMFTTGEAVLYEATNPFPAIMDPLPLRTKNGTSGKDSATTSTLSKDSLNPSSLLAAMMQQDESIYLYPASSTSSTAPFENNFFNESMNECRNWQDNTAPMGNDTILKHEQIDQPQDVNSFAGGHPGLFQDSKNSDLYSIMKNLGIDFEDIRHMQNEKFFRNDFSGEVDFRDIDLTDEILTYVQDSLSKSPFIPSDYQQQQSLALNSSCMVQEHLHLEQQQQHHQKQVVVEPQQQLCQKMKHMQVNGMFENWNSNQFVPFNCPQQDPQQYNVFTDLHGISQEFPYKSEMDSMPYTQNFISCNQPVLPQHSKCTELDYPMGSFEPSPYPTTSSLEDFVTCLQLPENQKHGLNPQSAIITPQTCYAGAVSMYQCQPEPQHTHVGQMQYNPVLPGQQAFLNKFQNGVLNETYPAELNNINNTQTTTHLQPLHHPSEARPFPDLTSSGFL
Sequence of Peroxisome proliferator-activated receptor gamma (Homo sapiens) (P37231 whole entry, looked up): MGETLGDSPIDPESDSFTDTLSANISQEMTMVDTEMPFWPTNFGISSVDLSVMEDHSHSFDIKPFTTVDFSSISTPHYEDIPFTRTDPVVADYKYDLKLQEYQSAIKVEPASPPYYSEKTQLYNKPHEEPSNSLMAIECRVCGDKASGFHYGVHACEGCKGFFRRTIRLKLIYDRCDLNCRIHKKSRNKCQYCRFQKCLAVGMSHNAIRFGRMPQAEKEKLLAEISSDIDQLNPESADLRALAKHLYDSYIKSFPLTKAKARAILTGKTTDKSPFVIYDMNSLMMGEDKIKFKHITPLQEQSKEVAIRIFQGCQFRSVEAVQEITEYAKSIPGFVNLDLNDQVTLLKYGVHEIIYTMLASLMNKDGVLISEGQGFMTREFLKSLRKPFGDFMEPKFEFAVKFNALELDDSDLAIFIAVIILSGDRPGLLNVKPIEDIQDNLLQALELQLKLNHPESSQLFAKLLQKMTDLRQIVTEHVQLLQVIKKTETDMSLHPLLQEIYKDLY

## Oc1ccc(O)cc1
[1]
  Potency: 26.6 µM (active) and 17.1 µM (active) and 34.4 µM (active)
[2]
  Potency: 21.1 µM (active) and 30.5 µM (active) and 30.6 µM (active)
[3]
  Potency: inactive
[4]
  Potency: inactive
[5]
  Potency: inactive
[6]
  Potency: inactive
[7]
  Potency: inactive
[8]
  Potency: inactive
Aromatase (Homo sapiens)
  Potency: inactive and 60.8 µM (active)
[9]
  Potency: inactive and 54.2 µM (active)
[10]
  Potency: inactive
[11]
  Potency: inactive
[12]
  Potency: inactive
[13]
  Potency: inactive

## Cc1cccc(C(=O)O)c1
[1]
  Potency: inactive
[2]
  Potency: inactive
[3]
  Potency: inactive
[14]
  Potency: inactive
[4]
  Potency: inactive
[5]
  Potency: inactive
[6]
  Potency: inactive
[7]
  Potency: inactive
[8]
  Potency: inactive
Aromatase (Homo sapiens)
  Potency: inactive
[9]
  Potency: inactive
[15]
  Potency: inactive
[16]
  Potency: inactive
[17]
  Potency: inactive
[18]
  Potency: inactive
[10]
  Potency: inactive
[19]
  Potency: inactive
[11]
  Potency: inactive
[12]
  Potency: inactive
[13]
  Potency: inactive

## O=C(OCc1ccccc1)c1ccccc1O
[1]
  Potency: inactive
[2]
  Potency: inactive
[3]
  Potency: inactive
[14]
  Potency: inactive
[4]
  Potency: inactive
[5]
  Potency: inactive
[6]
  Potency: 24.3 µM (active)
[7]
  Potency: inactive
[8]
  Potency: inactive
Aromatase (Homo sapiens)
  Potency: inactive
[9]
  Potency: inactive
[15]
  Potency: inactive
[16]
  Potency: inactive
[10]
  Potency: inactive
[19]
  Potency: inactive
[11]
  Potency: inactive
[12]
  Potency: inactive
[13]
  Potency: inactive

## CCCCNS(=O)(=O)c1ccccc1
[1]
  Potency: inactive
[2]
  Potency: inactive
[3]
  Potency: inactive
[14]
  Potency: inactive
[4]
  Potency: inactive
[5]
  Potency: inactive
[6]
  Potency: inactive
[7]
  Potency: inactive
[8]
  Potency: inactive
Aromatase (Homo sapiens)
  Potency: inactive
[9]
  Potency: inactive
[15]
  Potency: inactive
[16]
  Potency: inactive
[17]
  Potency: inactive
[10]
  Potency: inactive
[19]
  Potency: inactive
[11]
  Potency: inactive
[12]
  Potency: inactive
[13]
  Potency: inactive

## CCCCC(CC)COP(=O)(OCC(CC)CCCC)OCC(CC)CCCC (centres undefined)
[1]
  Potency: inactive
[2]
  Potency: inactive
[3]
  Potency: inactive
[4]
  Potency: inactive
[8]
  Potency: inactive
Aromatase (Homo sapiens)
  Potency: inactive
[9]
  Potency: inactive
[15]
  Potency: inactive
[16]
  Potency: inactive
[17]
  Potency: inactive
[10]
  Potency: inactive
[19]
  Potency: inactive
[11]
  Potency: inactive
[12]
  Potency: inactive
[13]
  Potency: inactive

## COC(=O)Nc1nc2ccc(S(=O)c3ccccc3)cc2[nH]1 (centres undefined)
[1]
  Potency: inactive
[2]
  Potency: 10.6 µM (active) and 15.3 µM (active)
[3]
  Potency: inactive
[4]
  Potency: inactive
[5]
  Potency: inactive
[6]
  Potency: inactive
[7]
  Potency: 12.2 µM (active)
[8]
  Potency: inactive
Aromatase (Homo sapiens)
  Potency: inactive
[9]
  Potency: inactive
[15]
  Potency: 3.76 µM (active) and 3.06 µM (active)
[16]
  Potency: inactive
[17]
  Potency: inactive
[10]
  Potency: inactive
[19]
  Potency: inactive
[11]
  Potency: inactive
[12]
  Potency: inactive
[13]
  Potency: inactive

Source: PubChem BioAssay (Tox21)
